GluA2 TARP mod: modulators of AMPA receptor GluA2-stargazin complexes; O88602+P19491; HEK293 GluA2+stargazin, membrane potential dye (FDSS), glutamate EC50; hits were called plate by plate, in both directions; calls only at 30 µM; 40,000 tested, 3.5% active; AID 1259245;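 active means any of four per-well response measures lying three or more SD from its plate-wide compound average, in either direction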
GIRK2 act: GIRK2 channel activators by thallium flux; P48051; HEK293 GIRK2/NPY4 cells, thallium flux fluorescence; activation (% efficacy), % for hits at 37.5 µM; 34,000 tested, under 10 active; AID 1259324;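 active means primary screen hit, no activity in plain HEK293 cells, and in GIRK2-only cells above 5% efficacy rising with concentration; inactive means the rest, including fluorescent compounds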;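 further: efficacy is normalized control-subtracted fluorescence 15 s after thallium addition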
Target sequence (P48051 whole entry, looked up): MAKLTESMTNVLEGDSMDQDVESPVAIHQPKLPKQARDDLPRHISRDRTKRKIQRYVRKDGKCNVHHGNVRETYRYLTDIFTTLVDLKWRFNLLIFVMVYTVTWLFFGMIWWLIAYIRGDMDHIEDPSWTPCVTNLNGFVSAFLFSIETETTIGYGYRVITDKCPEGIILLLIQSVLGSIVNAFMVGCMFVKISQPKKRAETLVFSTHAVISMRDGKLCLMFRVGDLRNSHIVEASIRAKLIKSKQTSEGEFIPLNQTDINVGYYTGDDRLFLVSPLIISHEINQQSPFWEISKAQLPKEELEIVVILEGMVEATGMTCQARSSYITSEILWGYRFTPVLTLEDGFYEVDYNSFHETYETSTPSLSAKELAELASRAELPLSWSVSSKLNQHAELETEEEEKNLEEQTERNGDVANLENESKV
Numbers without * were called inactive; i = inactive; nt = no result shown; + = active, no number; ! = a repeat was not active. Many of the other results were omitted from the sample, so hits are more common in it than they were.

SMILES	GluA2 TARP mod	GIRK2 act
COc1ccc(-c2nc3c(c(=O)c4ccccc4n3C)c(=O)n2CC(C)C)cc1	i	nt
O=C(NCC1CCN(C(=O)COc2ccccc2)CC1)c1cnc2ccccc2n1	i	i
O=C(CN1N=NC2C(=O)N(c3ccc(Br)cc3)C(=O)C21)Nc1ccccc1Cl (stereo not given)	i	i
O=C(Cc1cc(-c2ccc3c(c2)OCO3)on1)NCc1ccc2c(c1)OCO2	i	i
Cc1cc(C)c2sc(NC(=O)/C=C\c3ccccc3)nc2n1	+	i
Cc1ccc(S(=O)(=O)N2CCCCC2CC(=O)NCc2ccccn2)cc1 (stereo not given)	i	i
O=C(CN1CCN(CC(=O)Nc2cccc(F)c2)CC1)Nc1ccc(Cl)cc1	+	nt
CCOc1ccc2ccccc2c1C(=O)NCC(c1cccc(OC)c1)N1CCOCC1 (stereo not given)	+	i
O=C(Cc1cc(-c2ccc(F)cc2F)on1)Nc1ccon1	i	i
O=C(Nc1nc2ccccc2s1)c1ccc(=O)n(Cc2cccc([N+](=O)[O-])c2)c1	i	i
COc1ccc(OC)c(-c2ccc(=O)n(Cc3ccccc3)n2)c1	i	i
Cc1nnsc1C(=O)NCCNc1cc(-n2ccnc2C)ncn1	i	i
Cc1ccc(Cl)cc1S(=O)(=O)NCC(c1cccn1C)N(C)C (stereo not given)	i	i
COc1cccc(-c2cc(CC(=O)NCCCN3CCOCC3)no2)c1	+	i
COc1ccc(Br)cc1C1SCCN1S(=O)(=O)c1cccc(C)c1 (stereo not given)	+	nt
COc1ccc(-c2nnc(-c3ccncc3)o2)cc1OC	+	nt
CC(C)c1cccc(C(C)C)c1NC(=O)c1ccc(O)cc1	i	nt
O=C(NCC1CCN(C(=O)c2cc3ccccc3o2)CC1)c1ccc2nsnc2c1	+	i
Cc1cnc2c(c1SCC(=O)Nc1cccc3ccccc13)c(=O)n(C)c(=O)n2C	i	i
COc1cccc(CNC(=O)Cn2cc(-c3nc(-c4ccc(C)cc4)no3)ccc2=O)c1OC	i	i
Cc1ccc(C)c(Cn2nc(-c3ccc(Cl)cc3)ccc2=O)c1	i	i
COc1ccc(-c2nnc(NC(=O)c3cccc(S(=O)(=O)C(C)C)c3)o2)c(OC)c1	+	i
CS(=O)(=O)c1ccc(C(=O)Nc2nnc(-c3ccc(Br)s3)o2)cc1	i	i
CC(C)S(=O)(=O)c1ccc(CC(=O)N2CCC(Cn3cnc4ccccc43)CC2)cc1	i	i
CN(c1ccsc1C(=O)Nc1ccc2c(c1)OCCO2)S(=O)(=O)c1ccccc1	+!	i
SMILES	GluA2 TARP mod	GIRK2 act
CCOC(=O)c1ccc2nc(C)cc(Nc3cccc([N+](=O)[O-])c3)c2c1	+	nt
O=C(c1ccc(F)cc1F)N1CCN(c2ccc3nnc(-c4ccco4)n3n2)CC1	i	i
Cn1c(=O)[nH]c(=O)c2c1nc(N1CCN(CC(N)=O)CC1)n2Cc1cccc(Cl)c1	i	nt
COc1ccc(-c2noc(-c3c(C)cc(C)n(CC(=O)Nc4ccc(OC)c(Cl)c4)c3=O)n2)cc1	+	i
CCCN1C(=O)/C(=C/c2ccc(N3CCCC3)cc2)NC1=S	+	nt
O=C(CC1CCCCN1S(=O)(=O)c1ccccc1)NCc1cccs1 (stereo not given)	i	nt
Cc1ccccc1C(=O)NCC(O)(c1ccccc1)C1CC1 (stereo not given)	i	nt
CN(C)S(=O)(=O)c1ccc(C(=O)Nc2ccc(OC(F)(F)F)cc2)o1	+	i
COCCCn1c(N)c(S(=O)(=O)c2ccc(OC)cc2)c2nc3ccccc3nc21	i	i
Cc1cc([N+](=O)[O-])ccc1NC(=O)c1ccc(=O)n(Cc2ccc(F)cc2)c1	i	i
COc1ccc(-c2nnc3ccc(OCCNC(=O)Nc4ccc(F)cc4)nn23)cc1	+	i
Cc1cc(-c2nnc(SCC(=O)N3CCc4ccccc43)o2)c(C)o1	i	i
CC(C)S(=O)(=O)c1ccc(CC(=O)N2CCC(c3nnc(-c4ccco4)s3)CC2)cc1	i	i
CCN(CC)C(=O)Cn1cc(C(=O)C(=O)N2CCN(Cc3ccccc3)CC2)c2ccccc21	i	nt
O=C(Cc1cc(-c2cc3ccccc3o2)on1)Nc1cccc(F)c1	i	i
O=C(Nc1ccc(N2CCCCS2(=O)=O)cc1)c1c(F)cccc1Cl	i	nt
Cn1c(=O)c2c(nc3n2CC(c2ccc(F)cc2)=NN3CCN2CCOCC2)n(C)c1=O	+	i
COc1ccc(F)cc1S(=O)(=O)NCCC(O)C(C)(C)C (stereo not given)	+	i
Cc1nc2c(sc3cccc(F)c32)c(=O)n1CC(=O)NC1CCCCC1	nt	i
O=C(NCC(c1cccc2ccccc12)N1CCOCC1)c1cccc(Br)c1 (stereo not given)	i	i
COc1ccc(S(=O)(=O)N2CCCc3cc(NS(=O)(=O)c4ccccc4)ccc32)cc1	i	nt
CCCNC(=O)CSc1cc(N2CCOCC2)ncn1	i	i

Screens from PubChem BioAssay.
